RORgamma inh: ROR gamma (mouse) transcription inhibition | Drosophila S2 Gal4-RORgamma UAS-luciferase reporter, 20 h | 310,000 tested, 5.4% active | AID 2551 | Potency, µM (titrated, usually from 53.6 µM), most hits filed as inhibitors | P51450; note: nearly all actives have a fitted effect of over 60% in size
Target sequence (P51450 whole entry, looked up, the tested form may be a part): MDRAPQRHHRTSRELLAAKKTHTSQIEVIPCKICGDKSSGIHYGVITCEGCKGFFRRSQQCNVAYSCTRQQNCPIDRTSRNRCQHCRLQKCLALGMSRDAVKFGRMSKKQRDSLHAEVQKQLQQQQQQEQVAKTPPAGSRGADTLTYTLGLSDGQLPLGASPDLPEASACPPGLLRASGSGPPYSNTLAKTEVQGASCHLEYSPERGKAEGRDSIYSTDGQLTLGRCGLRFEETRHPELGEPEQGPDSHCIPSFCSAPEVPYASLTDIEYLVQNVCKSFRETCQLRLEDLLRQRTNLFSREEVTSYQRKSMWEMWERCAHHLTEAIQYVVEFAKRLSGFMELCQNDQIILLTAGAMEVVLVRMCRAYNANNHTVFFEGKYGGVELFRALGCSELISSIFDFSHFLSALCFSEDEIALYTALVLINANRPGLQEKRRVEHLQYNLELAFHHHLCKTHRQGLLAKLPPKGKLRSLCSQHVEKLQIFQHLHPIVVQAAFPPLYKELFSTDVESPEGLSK
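Drosophila Schneider cells stably carrying a metallothionein-driven Gal4 DBD–ROR gamma fusion and a UAS-Photinus luciferase reporter were exposed to compound for 1 hr, then induced with copper sulfate (700 uM final) for 20 hr at ambient temperature before luminescence reading.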
ATXN viability: cell viability loss in ATXN counter-screen. AID 651635. 400,000 tested, 0.49% active. S2 cells (HEK-293 line with an ATXN2-luciferase reporter) viability, CellTiter-Fluor protease fluorescence, 24 h. Potency, µM (titrated, usually from 56.7 µM), most hits filed as cytotoxic; note: nearly all actives have a fitted effect of over 40% in size
HepG2 viability: kills HepG2 cells in TGF-b inhibitor counter-screen | HepG2 CAGA-GFP viability, ATP luminescence, 18 h | Potency, µM (series often up to 46.1 µM), actives largely listed as cytotoxic | 410,000 tested, 0.76% active | AID 588856
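HepG2 CAGA-GFP cells (1000/well, DMEM with 1% FBS) received compound, then TGF-beta at 500 pg/mL final, and were incubated 18 hours at 37 degrees C. Viability was read by CellTiter-Glo luminescence. Media-only wells were set as complete cell-killing and DMSO as no toxicity.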
Gal4-VP16 FLuc: inhibits Gal4-VP16 luciferase reporter, ROR gamma counter-screen | Drosophila S2 Gal4-VP16 UAS-luciferase, luminescence, 20 h | Potency, µM (doses to about 53.6 µM), hits mostly inhibitors | 310,000 tested, 3.5% active | AID 2546;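 note: Gal4-VP16 expression switched on by copper sulfate through the metallothionein promoter; nearly all actives have a fitted effect of over 50% in size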
ATXN2 expr inh: ATXN2 expression inhibition; HEK-293 ATXN2-luciferase reporter, luminescence, 24 h; Potency, µM (doses to about 57 µM), actives largely listed as inhibitors; 360,000 tested, 0.72% active; AID 1745845; note: nearly all actives have a fitted effect of over 55% in size
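qHTS (up to 57 uM final) was run with 24 h compound exposure of reporter cells at 37 °C. Each well was multiplexed: SteadyGlo luminescence measured ATXN2-luciferase expression after a fluorogenic Gly-Phe-AFC viability readout (25 uM final).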
TGFb inhibitor: blocks TGF-b signaling. HepG2 CAGA-GFP TGF-b/SMAD3 reporter, GFP fluorescence, 18 h; TGF-beta stimulated, 500 pg/mL final. Potency, µM (titrated, usually from 46.1 µM), most hits filed as inhibitors. 410,000 tested, 1.2% active; note: nearly all actives have a fitted effect of over 65% in size
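Read-out: total well GFP (ex488/em500-530) summed from mean per-cell fluorescence. Cells: HEPG2 CAGA-GFP, 1% FBS DMEM, 18 h at 37 degrees C with 500 pg/mL final TGF-beta. Unstimulated wells served as the full-inhibition control; stimulated DMSO wells = 0%.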
Numbers stand for hits; [ ] = remark or other dose. Most compounds without a hit are left out; they make up all but 6.3% or so of the library. Calls come from the whole dose curve; as a rule, active = well fitted curve in the direction sought with a large enough effect; inconclusive = small, poorly fitted or top-dose-only effect, or another doubt; inactive = no such curve, though single readings can be large; an effect the other way counts as inactive or inconclusive.

Screening C=C(C)C1CC=C(C)/C(=N/NC(=S)Nc2ccccc2)C1 (centres undefined) returned RORgamma inh 1.12µM, ATXN viability inactive, HepG2 viability inactive, Gal4-VP16 FLuc 1.12µM, ATXN2 expr inh inactive and TGFb inhibitor inactive.
For COC(=O)N/N=C1\CCCc2c(C)cc(C)cc21 the results were RORgamma inh inactive, ATXN viability inactive, HepG2 viability inactive, Gal4-VP16 FLuc inactive, ATXN2 expr inh inactive and TGFb inhibitor inactive.
Screening Cc1ccc(C)c(N2N=C(C(=O)Nc3ccccc3N3CCOCC3)CCC2=O)c1 returned ATXN viability inactive, HepG2 viability inactive, ATXN2 expr inh inactive and TGFb inhibitor inactive.
`Nn1cnc2c(c1=O)C1(CCCCC1)Cc1ccccc1-2` gave RORgamma inh inactive, ATXN viability inactive, HepG2 viability 11.2µM, Gal4-VP16 FLuc inactive, ATXN2 expr inh inactive and TGFb inhibitor 8.91µM.
`CC1(C(=O)NCCc2c[nH]c3ccccc23)CCN1Cc1csc2ccccc12` (centres undefined) gave ATXN viability inactive, HepG2 viability inactive, ATXN2 expr inh inactive and TGFb inhibitor inactive.
`CCOc1ccccc1NS(=O)(=O)c1ccc(-c2cnc(C3CC3)o2)cc1` gave RORgamma inh inconclusive, ATXN viability inactive, HepG2 viability inactive, Gal4-VP16 FLuc inactive and TGFb inhibitor 4.5µM.
`Cc1ccc(S(=O)(=O)Oc2ccccc2/C=N/NC(=O)c2c(Cl)cnn2C)cc1` gave RORgamma inh 3.2µM, ATXN viability inactive, HepG2 viability inactive, Gal4-VP16 FLuc inconclusive, ATXN2 expr inh inactive and TGFb inhibitor inactive.
Screening O=C(Nc1ccccc1N1CCOCC1)c1ccc(F)c(S(=O)(=O)N2CCOCC2)c1 returned ATXN viability inactive, HepG2 viability inactive, ATXN2 expr inh inactive and TGFb inhibitor inactive.
CCCS(=O)(=O)NC(=O)C1(C)CCN(C(=O)c2cc(-c3cccs3)oc2C)C1 (centres undefined) was read as ATXN viability inactive, HepG2 viability inactive, ATXN2 expr inh inactive and TGFb inhibitor inactive.
`CN1c2ccccc2-c2nc(SCC(=O)Nc3ccccc3C(F)(F)F)ncc2S1(=O)=O` gave ATXN viability inactive, HepG2 viability inactive, ATXN2 expr inh inactive and TGFb inhibitor inactive.
O=C1C=C(N2CCOCC2)c2ccccc2C1=O was read as RORgamma inh 3.98µM, ATXN viability 25.1µM, HepG2 viability 5.01µM, Gal4-VP16 FLuc 3.16µM, ATXN2 expr inh inconclusive and TGFb inhibitor 5.01µM.
`Brc1ccc(-c2csc(N3CCCCCC3)n2)cc1` gave RORgamma inh 11µM, ATXN viability inactive, HepG2 viability inactive, Gal4-VP16 FLuc inconclusive, ATXN2 expr inh inactive and TGFb inhibitor inactive.
For Cc1ccc2nc(SCC(=O)Nc3ccc4c(c3)CCC4)[nH]c2c1 the results were RORgamma inh inconclusive, ATXN viability inactive, HepG2 viability inactive, Gal4-VP16 FLuc 11µM, ATXN2 expr inh inactive and TGFb inhibitor inactive.
Screening COc1ccc(/C=C/C(=O)c2ccc([N+](=O)[O-])o2)cc1 returned ATXN viability inconclusive, HepG2 viability inactive, ATXN2 expr inh inconclusive and TGFb inhibitor inconclusive.
For COC(=O)C1=C(C)N(Cc2ccccc2)C(=NCC(C)C)N[C@H]1c1cccc(C(F)(F)F)c1 the results were ATXN viability inconclusive, HepG2 viability inactive, ATXN2 expr inh inconclusive and TGFb inhibitor inconclusive.
Screening COc1cccc(CNC(=S)NC2CC2)c1 returned RORgamma inh 10µM, ATXN viability inactive, HepG2 viability inactive, Gal4-VP16 FLuc inactive, ATXN2 expr inh inactive and TGFb inhibitor inactive.
CCOC(=O)c1nn(-c2ccccc2)c(=O)c2c(N)scc12 was read as RORgamma inh inactive, ATXN viability inactive, HepG2 viability inactive, Gal4-VP16 FLuc inactive, ATXN2 expr inh inactive and TGFb inhibitor inactive.
Screening Cc1cc(C(=O)N/N=C/c2cc(Br)cc(Br)c2OC(=O)c2ccccc2)n[nH]1 returned RORgamma inh inactive[10 µM] and Gal4-VP16 FLuc inactive.

High-throughput results deposited in PubChem BioAssay by National Center for Advancing Translational Sciences (NCATS).
